Bioassay records deposited in PubChem by SRMLSC.
The list is not random: actives were taken first. Their share in the collection is about 6.5%.
NADH enzymes: blocks coupling enzymes of NAD/NADH assays; coupled PK/LDH NADH assays, four targets; AID 774; IC50, µM (doses to about 10 µM); 65,000 tested, 0.02% active;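 active means single-dose screening hits from any of four coupled enzyme assays that gave an IC50 when retested across doses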;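 further: the DPM-DC format reads NADH fluorescence rather than 340 nm absorbance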
Abs 340nm: compound absorbs light at 340 nm | compound absorbance at 340 nm, fold over control | 65,000 tested, under 10 active | fold change at 10 µM;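 active means at 10 µM dose, initial 340 nm absorbance at least 2 fold that of control wells; inactive means change under 2 fold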;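 further: initial absorbance extrapolated from kinetic A340 decline of NADH oxidation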
MK inhibit: inhibitors of Streptococcus pneumoniae mevalonate kinase; purified MK, PK/LDH-coupled NADH absorbance 340 nm; inhibition, % at 10 µM; 65,000 tested, 0.48% active; AID 555;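 active means ranked among the strongest by inhibition in the single 10 µM screen, a fixed top-ranked set picked for dose follow-up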
Spn PMK inh: inhibitors of Streptococcus pneumoniae phosphomevalonate kinase. 65,000 tested, 0.49% active. purified PMK, PK/LDH-coupled NADH absorbance 340 nm. inhibition, % at 10 µM;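 active means top-ranked compounds by inhibition in the single 10 µM screen, taking a fixed number of the strongest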
Spn DPM-DC inh: S. pneumoniae DPM-DC inhibition; purified DPM-DC, PK/LDH coupled NADH fluorescence; calls only at 10 µM; 65,000 tested, 0.49% active;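 active means the 320 compounds with the highest percent inhibition in the single-dose primary screen, excluding strongly autofluorescent ones, cut at about 32% in these data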;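 further: kinetic rate of NADH fluorescence loss reporting ADP formed by the decarboxylase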
Autofluor 339: intrinsic fluorescence of library compounds, ex339/em460 – biochemical, MLSMR library, data from DPM-DC assay, artefact control, profiling panel. compound autofluorescence, ex339/em460 nm, NADH buffer; stronger effect = higher value; 1 = no-compound wells, NADH background. fluorescence fold increase at 10 µM. 65,000 tested, 5.5% active;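 active means at 10 µM, mean starting fluorescence two-fold or more over control wells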;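 further: signal is the first read of a kinetic run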
Large screens that a line does not name were inactive.

CC(CC(=O)O)NCC1COc2ccccc2O1 (configuration not stated)	Spn PMK inh 26
CCOC(=O)c1cnn2c(C(F)F)cc(C3CC3)nc12	none
O=C(CC1Nc2ccccc2NC1=O)NC1CCCCC1 (configuration not stated)	Autofluor 339 2
CCC(=O)Nc1ccc2c(c1)C(=O)N(C1CCCCC1)C2=O	Autofluor 339 3.93 (not shown: Spn DPM-DC inh)
COCCSc1ccccc1C(=O)NCc1ccco1	none
Cc1cc(-c2ccccc2)n2ncc(C#N)c2n1	Autofluor 339 2.1 (not shown: Spn DPM-DC inh)
O=C(NCc1ccc2c(c1)OCO2)c1cc(S(=O)(=O)N2CCCCC2)ccc1F	none
CC1=CCC2C(=O)N(c3ccc(C)c(Br)c3)C(=O)C2C1 (configuration not stated)	none
CCOC(=O)c1[nH]c2ccc(OC)cc2c1NS(=O)(=O)c1ccc(OC)cc1OC	none
O=c1[nH]c2cc3c(cc2cc1CN(CCCO)Cc1nnnn1Cc1ccc(F)cc1)OCO3	Spn DPM-DC inh active, Autofluor 339 3.1
O=C(NC1=NCCS1)c1nc(-c2ccccc2)n(-c2ccccc2)n1	none
CC(C)CCN1C(=O)c2ccc(C(=O)NCC3CCCO3)cc2C1=O (configuration not stated)	none
CN1CCc2c(sc3c2c(=O)n(-c2ccccc2)c2nnc(SCc4ccccc4)n32)C1	none
CN(C)C(=O)COc1ccc2ccc(=O)oc2c1	Autofluor 339 2.2 (not shown: Spn DPM-DC inh)
COCCNC(=O)CSc1nc2ccc(N3CCOCC3)cc2c(=O)n1CCc1ccccc1	Autofluor 339 4.1 (not shown: Spn DPM-DC inh)
Cc1ccc2oc(=O)c3cnn(CC(=O)NC4CCN(Cc5ccccc5)CC4)c3c2c1	Spn DPM-DC inh active
COc1ccc(-c2nc(N3CCOCC3)nc3nn4c(C)c(CCC(=O)O)c(C)nc4c23)cc1	Autofluor 339 4.99 (not shown: Spn DPM-DC inh)
CCCCc1cc(=O)oc2cc(C)cc(OCC(=O)O)c12	Autofluor 339 3.8 (not shown: Spn DPM-DC inh)
COc1ccc(S(=O)(=O)N(CCN2CCOCC2)Cc2cc(OC)ccc2OC)cc1	none
CCOc1cc2[nH]c(=O)n(CCCCC(=O)NC3CCCCC3)c(=O)c2cc1OCC	Autofluor 339 2.5
O=C1OC(Nc2ccc(F)cc2F)c2ccccc21 (configuration not stated)	none
COc1ccc(S(=O)(=O)NCC(=O)N(CC(=O)NCC2CCCO2)c2ccccc2C)cc1 (configuration not stated)	none
COc1ccc2oc(=O)c(C(=O)N3CCN(C45CC6CC(CC(C6)C4)C5)CC3)cc2c1	Autofluor 339 3.7 (not shown: Spn DPM-DC inh)
Cc1noc(C)c1CSc1ccc2ccccc2n1	none
N#Cc1c(N)nc2c(c1-c1ccncc1)CCCCCC2	Autofluor 339 2.1
Cc1ccc(CSc2nc3c(c(=O)[nH]2)C(c2ccncc2)C2=C(CCCC2=O)N3)cc1 (configuration not stated)	Autofluor 339 2.4 (not shown: Spn DPM-DC inh)
Cc1n[nH]c(C)c1-c1nc2ccccc2[nH]1	none
COc1ccc(-c2csc(/C(C#N)=C(\O)CSc3nccn3C)n2)cc1OC	none
O=C(NCc1ccco1)c1cc2nc(-c3cccs3)cc(C(F)(F)F)n2n1	Autofluor 339 2.12 (not shown: Spn DPM-DC inh)
COc1cc(OC)cc(C(C)=O)c1	none
COc1cc2nc(N3CCN(C(=O)c4ccco4)CC3)nc(N)c2cc1OC	Autofluor 339 2.5
O=C1Nc2ccc(S(=O)(=O)N3CCCCCC3)c3cccc1c23	Autofluor 339 2.1 (not shown: Spn DPM-DC inh)
CN1CC2=Cc3ccccc3OC23Oc2ccccc2C=C3C1	none
O=C(c1cc2ccccc2oc1=O)N1CCCN(C(=O)c2cc3ccccc3oc2=O)CC1	none
CN1CCN(S(=O)(=O)c2ccc3c4c(cccc24)C(=O)N3)CC1	Autofluor 339 2.1 (not shown: Spn DPM-DC inh)
O=C(CN1CCOCC1)NCC12CC3CC(CC(C3)C1)C2	none
CCCn1c(=NC(=O)c2ccco2)c(C(=O)OCC)cc2c(=O)n3ccccc3nc21	Autofluor 339 3.8 (not shown: Spn DPM-DC inh)
Nc1nnc(-c2ccco2)s1	none
COC(=O)c1ccc(COc2cccc(OC)c2)o1	none
O=C(CN1CCc2ccccc2C1)N1CCN(S(=O)(=O)c2ccccc2)CC1	none
Cc1ccc(OCC(=O)N2CCC(N3CCCCCC3)CC2)cc1	MK inhibit 41.0
O=C(CN1C(=O)COc2ccccc21)N(CCCN1CCOCC1)CC1CC=CCC1 (configuration not stated)	none
COc1cccc(N2CCN(C3CC(=O)N(c4ccc(C)c(Cl)c4)C3=O)CC2)c1 (configuration not stated)	MK inhibit 40
Cn1c2ccccc2c2c(C(=O)O)cn(C3CCCC3)c(=O)c21	Autofluor 339 2.13 (not shown: Spn DPM-DC inh)
Cc1cccc2cc3c(NC(=O)c4ccccn4)nn(C)c3nc12	Autofluor 339 2.1
CC(=O)N1CCC(N2CCN(c3ccccc3F)CC2)CC1	Spn PMK inh 36
CCOc1cc2[nH]c(=O)n(CCCCC(=O)NCc3ccco3)c(=O)c2cc1OCC	none
COc1ccc(-c2cc(C(F)(F)F)n3ncc(C(=O)NCc4ccco4)c3n2)cc1	Autofluor 339 2.18 (not shown: Spn DPM-DC inh)
O=C1CC(c2ccc(S(=O)(=O)N3CCN(c4ccccc4)CC3)cc2)CN1 (configuration not stated)	none
CC1(C)Cc2nc(NCCCO)c(C#N)cc2CO1	Autofluor 339 2.38 (not shown: Spn DPM-DC inh)
COc1ccc2nc(NC(=O)c3ccc(-n4nc(C)cc4C)cc3)sc2c1	Autofluor 339 5.1 (not shown: Spn DPM-DC inh)
CCOC(=O)c1sc2nc(N3CCOCC3)c3c(c2c1N)CCN(C)C3	Autofluor 339 3.74 (not shown: Spn DPM-DC inh)
COc1cccc(C2C3=C(CCCC3=O)Nc3nc4ccccc4n32)c1OC (configuration not stated)	Autofluor 339 5.02 (not shown: Spn DPM-DC inh)
CCCCCCC(=O)c1c(C)[nH]c(C(=O)OCC)c1C	none
CCc1nc(N2CCN(C(=O)c3ccccc3)CC2)c(C#N)c2c1COC(C)(C)C2	Autofluor 339 2.26 (not shown: Spn DPM-DC inh)
NC(=O)c1oc2ccccc2c1NC(=O)c1ccco1	none
COc1ccc2nc3oc(C(=O)N4CCN(c5ccccc5F)CC4)cc3cc2c1	none
COC(=O)c1ccccc1NC1OC(=O)c2ccccc21 (configuration not stated)	Autofluor 339 3
O=C(Nc1ccc(-c2nc3ccccc3o2)cc1)C1CCCO1 (configuration not stated)	Autofluor 339 2.1
COc1ccc(Cl)cc1NC(=O)CN1CCC(n2nnc3ccccc32)CC1	none
Cc1cc(C)cc(Nc2ncc3c(n2)CCCC3=O)c1	none
CCOC(=O)c1[nH]c2ccc(OC)cc2c1NC(=O)C(C)N1CCSCC1 (configuration not stated)	Autofluor 339 3.8 (not shown: Spn DPM-DC inh)
CCOC(=O)CSc1nc2ccccc2c(=O)n1CC1CCCO1 (configuration not stated)	none
N#Cc1cc2c(=O)n3ccccc3nc2n(CCCn2ccnc2)c1=N	none
CCOc1ccc2[nH]c(=O)c(CN(Cc3ccc(C)cc3)C(=O)N3CCCC3)cc2c1	Autofluor 339 2.63
Cc1c2c(n3c(nc4ccccc43)c1C#N)N(Cc1cccnc1)CC2	Autofluor 339 4.95 (not shown: Spn DPM-DC inh)
CN1C(=O)c2cccc3c(S(=O)(=O)Nc4ccccn4)ccc1c23	none
CC1CCC(NC(=O)C2CCN(C(=O)NC3CCCCC3)CC2)CC1 (configuration not stated)	none
Cc1nn(-c2ccccc2)c2nc(-c3ccncc3)cc(C(=O)NCc3ccco3)c12	none
